# Data as given in PMC11024108.
# Biological target: T1, Monocarboxylate transporter 1 (UniProt P53985)
# T1 sequence: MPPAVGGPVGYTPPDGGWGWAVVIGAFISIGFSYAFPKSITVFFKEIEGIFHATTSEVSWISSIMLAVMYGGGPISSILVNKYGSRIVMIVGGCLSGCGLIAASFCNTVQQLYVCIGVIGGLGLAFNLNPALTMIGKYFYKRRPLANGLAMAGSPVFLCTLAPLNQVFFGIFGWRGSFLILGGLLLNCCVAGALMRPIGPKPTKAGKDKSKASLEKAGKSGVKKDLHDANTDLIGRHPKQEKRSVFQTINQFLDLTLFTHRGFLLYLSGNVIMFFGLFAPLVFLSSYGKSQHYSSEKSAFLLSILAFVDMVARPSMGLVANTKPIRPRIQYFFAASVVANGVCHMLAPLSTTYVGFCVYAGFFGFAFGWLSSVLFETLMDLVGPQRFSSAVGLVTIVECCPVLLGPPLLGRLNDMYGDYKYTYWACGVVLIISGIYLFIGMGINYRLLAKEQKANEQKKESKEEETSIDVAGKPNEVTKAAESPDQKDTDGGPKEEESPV
# Test: cross-link between two proteins; cross-linking mass spectrometry
substance,measurement,value
"Sodium/potassium-transporting ATPase subunit alpha-1, P05023",listed as a hit,yes
